# Measured values from PubChem BioAssay AID1637 (Sanford-Burnham Center for Chemical Genomics, 2009).
# Out of some 3,700 compounds screened, fewer than 10 were called active. No rule for the calls is given here. Only a sample is shown.
# Assay: NMR binding screen, influenza A RNA promoter, Kd (AID 1637)
# Settings: NMR binding to influenza A RNA promoter
row,SMILES,Kd
1,CC1=C/C(=C\c2c(O)[nH]c(=O)[nH]c2=O)C(C)=N1,> 4 mM (inactive)
2,CNS(=O)(=O)c1cccs1,> 4 mM (inactive)
3,Cc1ccc(S(=O)(=O)CC(=O)N(C)C)cc1,> 4 mM (inactive)
4,Cc1cc(C)n(CCCC(=O)O)n1,> 4 mM (inactive)
5,Cc1cccc(N2C(=O)CCC2=O)n1,> 4 mM (inactive)
6,CC(C)=NNC(=O)C(=O)Nc1ccc(F)cc1,> 4 mM (inactive)
7,COc1ccc(-c2coc3c(OC)c(OC)cc(OC)c3c2=O)cc1,> 4 mM (inactive)
8,CCC1(CC)C(=O)N=C(N)NC1=O,> 4 mM (inactive)
9,NS(=O)(=O)c1ccc(NC(=O)C(F)(F)F)cc1,> 4 mM (inactive)
10,CN(C)S(=O)(=O)NCc1ccc2c(c1)OCO2,> 4 mM (inactive)
11,Cc1ccn(S(=O)(=O)c2ccc(F)cc2)n1,> 4 mM (inactive)
12,Cc1c(/C=N\n2cnnc2)c2ccccc2n1C,> 4 mM (inactive)
13,O=C(Nc1cccc2cccnc12)c1cccnc1,> 4 mM (inactive)
14,O=C(NCc1ccccc1Br)c1ccco1,> 4 mM (inactive)
15,COc1nc(N2CCOCC2)nc(N)c1[N+](=O)[O-],> 4 mM (inactive)
16,NC(=O)C1CCN(S(=O)(=O)c2ccccc2)CC1,> 4 mM (inactive)
17,COc1ccc(S(=O)(=O)N2CCOCC2)cc1C(C)C,> 4 mM (inactive)
18,Nc1nonc1-c1nc2ccccc2[nH]1,> 4 mM (inactive)
19,COc1c(O)cc2c(c1O)[C@H]1O[C@H](CO)[C@@H](O)[C@H](O)[C@@H]1OC2=O,> 4 mM (inactive)
20,COc1cc2nc(N3CCNCC3)nc(N)c2cc1OC,0.078 mM (active)
21,Cc1ccccc1C(=O)Nn1cnnc1,> 4 mM (inactive)
22,Nc1ccc(-n2cccn2)cc1,> 4 mM (inactive)
23,OCc1cccc2c1OCCO2,> 4 mM (inactive)
24,Cc1nc2[nH]onc2c2nccc(=O)c12,> 4 mM (inactive)

row,SMILES,Kd
1,CCc1noc(C)c1C(=O)N1CCCC1,> 4 mM (inactive)
2,CC(=O)Nc1ccc(S(=O)(=O)N(C)C)cc1,> 4 mM (inactive)
3,O=C(Nc1nccs1)c1ccc(=O)[nH]n1,> 4 mM (inactive)
4,CS(=O)(=O)c1ccccc1C(=O)Nc1nccs1,> 4 mM (inactive)
5,O=C(Nc1cccnc1)N1CCOCC1,> 4 mM (inactive)
6,NC(=O)Cn1nnc(-c2ccc(C(F)(F)F)cc2)n1,> 4 mM (inactive)
7,CS(=O)(=O)N1CCN(C(=O)Cc2cccs2)CC1,> 4 mM (inactive)
8,COc1cccc(/C=C/C(=O)O)c1C(C)C,> 4 mM (inactive)
9,NC(=S)NC(=O)CN1C(=O)c2ccccc2C1=O,> 4 mM (inactive)
10,COc1cc(C)c(S(=O)(=O)N2CCN(C)CC2)cc1C,> 4 mM (inactive)
11,O=C1CSC(=O)N1CN1CCCC1,> 4 mM (inactive)
12,CCSc1nc(N)c(NC(=O)c2ccco2)c(=O)[nH]1,> 4 mM (inactive)
13,CCOC(=O)c1c(C)[nH]c2ccc(O)cc12,> 4 mM (inactive)
14,c1cnc(N2CCNCC2)nc1,> 4 mM (inactive)
15,CNC(=O)c1cc(C)c(-c2ccccc2)s1,> 4 mM (inactive)
16,NC(=O)NC1C=CS(=O)(=O)C1 (stereo unspecified),> 4 mM (inactive)
17,NC1CS(=O)(=O)CC1O (stereo unspecified),> 4 mM (inactive)
18,Cc1ccc(SCc2nc(-c3ccncc3)no2)cc1,> 4 mM (inactive)
19,Nc1ccc(-n2cccc2)cc1,> 4 mM (inactive)
20,Cn1c(O)c(/C=C2\C=CC=N2)c(=O)[nH]c1=O,> 4 mM (inactive)
21,Cc1ccccc1NC(=O)CC1NCCNC1=O (stereo unspecified),> 4 mM (inactive)
22,NS(=O)(=O)c1ccccc1Cl,> 4 mM (inactive)
23,COc1ccc(-c2c(OC)c3c(OC)c4c(cc3oc2=O)OC(C)(C)C=C4)cc1,> 4 mM (inactive)
24,CC1=NNC(=O)C1CCc1ccncc1 (stereo unspecified),> 4 mM (inactive)

row,SMILES,Kd
1,Cc1cccc(N2C(=O)CC(=O)NC2=O)c1,> 4 mM (inactive)
2,[O-][n+]1onc2c1CCc1c-2nc(-c2ccccc2)n1O,> 4 mM (inactive)
3,CS(=O)(=O)NC1CCN(Cc2ccccc2)CC1,> 4 mM (inactive)
4,Cc1cc(CN2C(=O)c3ccccc3C2=O)on1,> 4 mM (inactive)
5,COc1cc(OC)c2c(=O)c(OC)c(-c3ccc(OC)c(OC)c3)oc2c1,> 4 mM (inactive)
6,O=C(O)CCCNC(=O)c1ccccc1C(=O)O,> 4 mM (inactive)
7,Cn1c(=O)n(C)c2cc(C(N)=O)ccc21,> 4 mM (inactive)
8,O=C1CSC(=Nc2ccccc2[N+](=O)[O-])N1,> 4 mM (inactive)
9,Cc1nc2ccccc2c(=O)[nH]1,> 4 mM (inactive)
10,O=C(NN1CCOCC1)c1ccccc1F,> 4 mM (inactive)
11,Cc1c(N=Cc2ccco2)c(=O)n(-c2ccccc2)n1C,> 4 mM (inactive)
12,Cc1nnsc1C(=O)O,> 4 mM (inactive)
13,CCCC(=O)N1CCSCC1,> 4 mM (inactive)
14,O=C(NCc1cccs1)c1ccc2c(c1)OCCO2,> 4 mM (inactive)
15,O=c1[nH]cc(NCc2ccccc2)c(=O)[nH]1,> 4 mM (inactive)
16,CCN=Cc1c(O)n(-c2ccccc2C)c(=O)[nH]c1=O,> 4 mM (inactive)
17,O=C(NC1=NCCS1)c1cccc(F)c1,> 4 mM (inactive)
18,CCn1nnc(NC(=O)c2ccccc2Br)n1,> 4 mM (inactive)
19,COc1ccc(/C=C2/NC(=S)NC2=O)cc1,> 4 mM (inactive)
20,O=C(c1ccccc1)c1ccc(N2CCNCC2)cc1,> 4 mM (inactive)
21,Cn1nc(C(=O)N2CCCC2)c2ccccc2c1=O,> 4 mM (inactive)
22,CCN1CCC(NC2CCC(O)CC2)CC1 (stereo unspecified),> 4 mM (inactive)
23,Nc1ncnc(Nc2ccccc2C(F)(F)F)n1,> 4 mM (inactive)
24,Cc1nn(C)c(Cl)c1C(O)c1c(C)nn(C)c1Cl,> 4 mM (inactive)

row,SMILES,Kd
1,O=C(O)c1coc2c1C(=O)CCC2,> 4 mM (inactive)
2,C[C@@H]1OC(O[C@H]2[C@H](OC(=O)[C@]34CCC(C)(C)CC3C3=CCC5[C@@]6(C)CC[C@H](OC7O[C@@H](C)[C@H](O[C@@H]8OC[C@@H](O)[C@H](O)[C@H]8O)[C@@H](O)[C@H]7O)C(C)(C)C6CC[C@@]5(C)[C@]3(C)CC4O)OC[C@H](O)[C@H]2O)[C@H](O)[C@H](O)[C@H]1O[C@@H]1O[C@H](CO)[C@@H](O)[C@H](O)[C@H]1O (stereo partly specified),> 4 mM (inactive)
3,COc1ccc2c(c1)c1n[nH]c(=S)nc1n2C,> 4 mM (inactive)
4,CCN1CCn2c1nc(N1CCOCC1)nc2=O,> 4 mM (inactive)
5,Cc1ccc(-c2nn3c(C)nnc3s2)cc1N,> 4 mM (inactive)
6,S=C(c1ccc(N2CCOCC2)cc1)N1CCOCC1,> 4 mM (inactive)
7,NC(=O)c1ccc(NC(=O)C2CC2)cc1,> 4 mM (inactive)
8,CCN1CCC(=NO)CC1,> 4 mM (inactive)
9,CN1C(=O)/C(=C/c2ccc(O)cc2O)SC1=S,> 4 mM (inactive)
10,CNC(=O)CC1Sc2ccccc2NC1=O (stereo unspecified),> 4 mM (inactive)
11,Cn1ccnc1C(O)c1ccccc1 (stereo unspecified),> 4 mM (inactive)
12,COc1cc(/C=C2/NC(=S)NC2=O)cc(Cl)c1O,> 4 mM (inactive)
13,NC(=O)CSc1ccc(Br)cc1,> 4 mM (inactive)
14,NC1=NC(=O)/C(=C/c2ccccc2[N+](=O)[O-])S1,> 4 mM (inactive)
15,OC12C=CC(CC1)CC2,> 4 mM (inactive)
16,Nc1cccc(NC(=O)c2cccs2)c1,> 4 mM (inactive)
17,Cc1cc(=O)oc2cc3c(cc12)OCCO3,> 4 mM (inactive)
18,C=CCCCCCCCCCCCC(O)CC(O)CO (stereo unspecified) (tested in a mixture with another compound),> 4 mM (inactive)
19,Cc1occc1C(=O)NCc1ccccn1,> 4 mM (inactive)
20,COc1ccc(/C=C2\SC(N)=NC2=O)cc1,> 4 mM (inactive)
21,Cc1cc(=O)n2ncn(Cc3ccccc3)c2n1,> 4 mM (inactive)
22,CCCCN1C(=O)C2CC/C(=N/O)CC2C1=O (stereo unspecified),> 4 mM (inactive)
23,CN1C(=O)C2CC=C(Cl)CC2C1=O (stereo unspecified),> 4 mM (inactive)
24,C=C(C)[C@@H]1CC[C@]2(CO)CC[C@]3(C)[C@H](CCC4[C@@]5(C)CC[C@H](O)C(C)(C)C5CC[C@]43C)C12 (stereo partly specified),> 4 mM (inactive)
